Experimental data reported in PubChem BioAssay (Tox21).
Results filed as inconclusive are left out. The source made the active and inactive calls. Unless noted, calls follow the shape of the dose curve; as a rule, active = well fitted curve in the direction sought with a large enough effect in the repeat runs; inconclusive = weak or mixed curves; inactive = flat fitted curve, though single readings scatter.

Legend:
[1] = qHTS assay to test for compound auto fluorescence at 535 nm (green) in HEK293 cells (AID 720680)
[2] = qHTS assay to test for compound auto fluorescence at 460 nm (blue) in HEK293 cell free culture (AID 720681)
Method in brief: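 Test compounds were pinned into cell-free culture medium (DMEM with 10% FBS) and fluorescence was read directly at Ex/Em 405/460 nm. Signals were expressed as fluorescence equivalents of triamterene, with DMSO vehicle as control.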

[3] = qHTS assay to test for compound auto fluorescence at 535 nm (green) in HEK293 cell free culture (AID 720682)
Method in brief: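 Using fluorescein as calibrant, autofluorescence was quantified at 485/535 nm in cell-free DMEM containing 10% FBS after pintool addition of compound or vehicle.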

[4] = qHTS assay to test for compound auto fluorescence at 590 nm (red) in HEK293 cell free culture (AID 720683)
Method in brief: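 Tox21 10K library compounds were pinned into cell-free DMEM with 10% FBS and fluorescence was read at excitation 540 nm. Activity is expressed as Rose Bengal sodium equivalency.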

[5] = qHTS assay to test for compound auto fluorescence at 590 nm (red) in HepG2 cell free culture (AID 720684)
Method in brief: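 Readout: intrinsic compound fluorescence at 590 nm emission after 540 nm excitation, scaled to Rose Bengal sodium. Matrix was cell-free MEM with 10% FBS; DMSO vehicle wells served as control.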

[6] = qHTS assay to test for compound auto fluorescence at 460 nm (blue) in HepG2 cell free culture (AID 720685)
Method in brief: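 Cell-free plates of MEM plus 10% FBS received 23 nL compound or DMSO vehicle; blue-channel (405/460 nm) intensity scored against triamterene as reference fluorophore.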

[7] = qHTS assay to test for compound auto fluorescence at 535 nm (green) in HepG2 cell free culture (AID 720686)
[8] = qHTS assay to test for compound auto fluorescence at 460 nm (blue) in HepG2 cells (AID 720687)
Method in brief: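 Cells (2,000/well in MEM with 10% FBS) attached overnight at 37 C, then were exposed to compound or DMSO for 1 hr at 37 C, 5% CO2. Fluorescence read at Ex/Em 405/460 nm, expressed as triamterene-equivalent signal.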

[9] = target: Glucocorticoid receptor (Homo sapiens) (UniProt P04150); assay: qHTS assay to identify small molecule agonists of the glucocorticoid receptor (GR) signaling pathway (AID 720691; active = well fitted activation curve with a large enough effect in the signal ratio in the repeat runs, not every such curve was filed as active; the % refers to the signal ratio)
Method in brief: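 Steps: seed GR-bla HeLa cells, incubate 4 h at 37 C/5% CO2; pin-transfer DMSO-dissolved compounds; incubate 18 h at 37 C; add LiveBLAzer B/G FRET substrate; after 2 h at room temperature, measure fluorescence.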

Measured: Potency

Glucocorticoid receptor (Homo sapiens), sequence (P04150 whole entry, looked up): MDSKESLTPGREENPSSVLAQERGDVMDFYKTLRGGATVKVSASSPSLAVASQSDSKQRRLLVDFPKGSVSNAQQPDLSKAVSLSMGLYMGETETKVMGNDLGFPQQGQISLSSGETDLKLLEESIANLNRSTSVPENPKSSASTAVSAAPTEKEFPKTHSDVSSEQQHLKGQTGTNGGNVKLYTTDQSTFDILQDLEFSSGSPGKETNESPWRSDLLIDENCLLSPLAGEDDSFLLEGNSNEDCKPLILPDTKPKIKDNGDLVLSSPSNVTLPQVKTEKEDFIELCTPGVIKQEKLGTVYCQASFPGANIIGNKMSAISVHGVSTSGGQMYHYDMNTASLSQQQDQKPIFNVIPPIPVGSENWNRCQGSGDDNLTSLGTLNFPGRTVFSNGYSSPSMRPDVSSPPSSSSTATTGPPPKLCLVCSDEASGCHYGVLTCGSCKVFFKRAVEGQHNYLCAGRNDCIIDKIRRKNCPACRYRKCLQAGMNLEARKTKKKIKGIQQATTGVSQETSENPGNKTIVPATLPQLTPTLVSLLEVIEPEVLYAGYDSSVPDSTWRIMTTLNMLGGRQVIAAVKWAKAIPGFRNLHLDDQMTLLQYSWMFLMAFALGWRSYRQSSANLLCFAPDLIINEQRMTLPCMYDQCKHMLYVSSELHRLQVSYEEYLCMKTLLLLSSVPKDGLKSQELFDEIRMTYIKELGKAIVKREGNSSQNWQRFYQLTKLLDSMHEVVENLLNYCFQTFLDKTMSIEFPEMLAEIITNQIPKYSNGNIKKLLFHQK

CC1(CN2CCC(n3c(=O)[nH]c4ccccc43)CC2)OCc2ccccc2-n2cccc21 (stereo not drawn)
inactive: [1] | [2] | [3] | [4] | [5] | [6] | [7] | [8]

CC=C(Cl)Cl
inactive: [1] | [2] | [3] | [4] | [5] | [6] | [7] | [8] | [9]

C(=C\c1ccccc1)/c1ccccc1
inactive: [1] | [2] | [3] | [4] | [5] | [6] | [7] | [8]

CN1C[C@H](C(=O)N[C@]2(C)O[C@@]3(O)[C@@H]4CCCN4C(=O)[C@H](Cc4ccccc4)N3C2=O)C[C@@H]2c3cccc4[nH]cc(c34)C[C@H]21
inactive: [1] | [2] | [3] | [4] | [5] | [6] | [7] | [8] | [9]

O=c1cc(-c2ccccc2)oc2cc(O)cc(O)c12
inactive: [1] | [2] | [3] | [4] | [5] | [6] | [7] | [8]

O=C(O)c1cccc(-c2noc(-c3ccccc3F)n2)c1
inactive: [1] | [2] | [3] | [4] | [5] | [6] | [7] | [8] | [9]

CC(C)(c1ccccc1)c1ccccc1
inactive: [1] | [2] | [3] | [4] | [5] | [6] | [7] | [8]

NCCNCCO
inactive: [1] | [2] | [3] | [4] | [5] | [6] | [7] | [8] | [9]

CC(C)COCC(CN(Cc1ccccc1)c1ccccc1)N1CCCC1 (stereo not drawn)
inactive: [1] | [2] | [3] | [4] | [5] | [6] | [7] | [8] | [9]

O=C=Nc1cccc(C(F)(F)F)c1
inactive: [1] | [2] | [3] | [4] | [5] | [6] | [7] | [8] | [9]

Cc1cccc(N(C)C(=S)Oc2ccc3c(c2)CCC3)c1
inactive: [1] | [2] | [3] | [4] | [5] | [6] | [7] | [8] | [9]

O=C(O)c1ccc(OCCCOc2ccc(C(=O)O)cc2)cc1
inactive: [1] | [2] | [3] | [4] | [5] | [6] | [7] | [8]

Cc1ccc(OC(=O)c2ccccc2O)cc1
inactive: [1] | [2] | [3] | [4] | [5] | [6] | [7] | [8]

CC(C)C(O)(c1ccc(OC(F)(F)F)cc1)c1cncnc1 (stereo not drawn)
inactive: [1] | [2] | [3] | [4] | [5] | [6] | [7] | [8] | [9]

O=C(OC(=O)c1ccccc1)c1ccccc1
inactive: [1] | [2] | [3] | [4] | [5] | [6] | [7] | [8]

C=C1C[C@@]23CC[C@H]4[C@@](C)(CCC[C@@]4(C)C(=O)O[C@@H]4O[C@H](CO)[C@@H](O)[C@H](O)[C@H]4O)[C@@H]2CC[C@]1(O[C@@H]1O[C@H](CO)[C@@H](O)[C@H](O[C@@H]2O[C@H](CO)[C@@H](O)[C@H](O)[C@H]2O)[C@H]1O[C@@H]1O[C@H](CO)[C@@H](O)[C@H](O)[C@H]1O)C3
inactive: [1] | [2] | [3] | [4] | [5] | [6] | [7] | [8] | [9]

C/C=C\C/C=C/CCCCCCCCOC(C)=O
inactive: [1] | [2] | [3] | [4] | [5] | [6] | [7] | [8]

COc1ncnc(NS(=O)(=O)c2ccc(N)cc2)c1OC
inactive: [1] | [2] | [3] | [4] | [5] | [6] | [7] | [8]

CCOC(=O)c1ccc(I)cc1
inactive: [1] | [2] | [3] | [4] | [5] | [6] | [7] | [8]

CCCCCCCC/C=C\CCCCCCCCCCCC(=O)O
inactive: [1] | [2] | [3] | [4] | [5] | [6] | [7] | [8]

CC(O)c1ccccc1 (stereo not drawn)
inactive: [1] | [2] | [3] | [4] | [5] | [6] | [7] | [8]

C[C@H]1c2cccc(O)c2C(O)=C2C(=O)[C@]3(O)C(O)=C(C(N)=O)C(=O)[C@@H](N(C)C)[C@@H]3[C@@H](O)[C@@H]21
inactive: [1] | [2] | [3] | [4] | [5] | [6] | [7] | [8]

CCC(C)COC(=O)CC(C)C (stereo not drawn)
inactive: [1] | [2] | [3] | [4] | [5] | [6] | [7] | [8]
